From the supplement of paper PMC11732987, “Enantioselective OTUD7B fragment discovery through chemoproteomics screening and high-throughput optimisation” (Communications Chemistry, 2025)

Compound: ClCC(=O)NC1(CCCC1)C#N
Experiment: log2 ratio of Biotin-Ahx-Ub-VS probe labelling (compound/DMSO); higher = less target engagement, active = hit call of the paper (q ≤ 0.05, log2 ratio ≤ -1)
Details: compound concentration: 50uM; treatment time: 3 h
Description: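 Round 2 competitive ABPP in HEK293T lysate. Compounds were tested at 50 and 200 µM for 3 h, followed by Biotin-Ahx-Ub-VS enrichment and diaPASEF LC-MS/MS. Values are the average log2 ratio (compound/DMSO) from an unpaired t-test (n=3 treated, n=26 DMSO).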

UniProt Q9UGI0, sequence (Q9UGI0 whole entry): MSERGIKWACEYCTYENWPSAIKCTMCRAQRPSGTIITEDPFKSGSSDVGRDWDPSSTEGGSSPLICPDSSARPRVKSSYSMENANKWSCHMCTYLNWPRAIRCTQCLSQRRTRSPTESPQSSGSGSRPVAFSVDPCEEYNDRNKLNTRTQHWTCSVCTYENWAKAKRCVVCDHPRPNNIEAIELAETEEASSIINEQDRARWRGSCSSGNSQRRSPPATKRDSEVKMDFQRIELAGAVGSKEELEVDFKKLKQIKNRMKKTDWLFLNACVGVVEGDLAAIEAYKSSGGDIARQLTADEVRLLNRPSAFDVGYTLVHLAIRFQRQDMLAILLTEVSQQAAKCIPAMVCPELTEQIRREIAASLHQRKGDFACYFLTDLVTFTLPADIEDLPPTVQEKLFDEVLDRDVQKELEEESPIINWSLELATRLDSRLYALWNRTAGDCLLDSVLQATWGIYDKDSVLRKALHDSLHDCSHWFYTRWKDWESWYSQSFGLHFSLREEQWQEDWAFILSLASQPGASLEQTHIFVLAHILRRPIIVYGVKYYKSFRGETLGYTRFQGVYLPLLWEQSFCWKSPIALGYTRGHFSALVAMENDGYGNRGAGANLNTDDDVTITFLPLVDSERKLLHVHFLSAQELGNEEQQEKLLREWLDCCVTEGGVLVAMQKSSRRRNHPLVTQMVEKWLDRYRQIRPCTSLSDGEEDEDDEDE
UniProt Q9NP73, sequence (Q9NP73 whole entry): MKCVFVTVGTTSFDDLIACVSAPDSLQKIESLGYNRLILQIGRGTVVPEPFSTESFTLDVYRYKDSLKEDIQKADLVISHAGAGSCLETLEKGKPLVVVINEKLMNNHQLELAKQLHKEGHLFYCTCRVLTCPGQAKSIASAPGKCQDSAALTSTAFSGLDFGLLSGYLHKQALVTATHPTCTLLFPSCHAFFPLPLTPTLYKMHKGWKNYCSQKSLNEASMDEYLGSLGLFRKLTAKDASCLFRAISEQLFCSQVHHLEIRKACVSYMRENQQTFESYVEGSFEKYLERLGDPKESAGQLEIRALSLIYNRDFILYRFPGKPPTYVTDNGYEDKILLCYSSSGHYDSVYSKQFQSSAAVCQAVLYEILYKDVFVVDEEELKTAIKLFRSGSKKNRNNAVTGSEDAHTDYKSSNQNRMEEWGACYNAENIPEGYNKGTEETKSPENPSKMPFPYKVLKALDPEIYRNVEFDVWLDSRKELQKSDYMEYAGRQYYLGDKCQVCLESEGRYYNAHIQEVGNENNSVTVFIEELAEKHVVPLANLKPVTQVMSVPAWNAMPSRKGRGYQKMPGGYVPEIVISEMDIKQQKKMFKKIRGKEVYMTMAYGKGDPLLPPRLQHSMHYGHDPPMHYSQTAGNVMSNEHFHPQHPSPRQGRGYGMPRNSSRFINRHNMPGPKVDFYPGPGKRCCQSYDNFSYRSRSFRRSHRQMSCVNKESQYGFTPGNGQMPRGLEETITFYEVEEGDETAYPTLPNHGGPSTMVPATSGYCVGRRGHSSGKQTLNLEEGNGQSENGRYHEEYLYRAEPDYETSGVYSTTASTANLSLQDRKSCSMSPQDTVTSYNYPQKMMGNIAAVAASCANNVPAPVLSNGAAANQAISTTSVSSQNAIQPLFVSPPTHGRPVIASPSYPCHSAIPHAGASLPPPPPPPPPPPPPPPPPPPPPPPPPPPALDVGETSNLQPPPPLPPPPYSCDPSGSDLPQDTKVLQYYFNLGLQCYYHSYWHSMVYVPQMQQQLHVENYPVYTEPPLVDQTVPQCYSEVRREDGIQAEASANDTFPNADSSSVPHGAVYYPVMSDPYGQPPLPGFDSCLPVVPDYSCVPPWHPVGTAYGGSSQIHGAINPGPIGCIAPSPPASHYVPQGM
UniProt Q9UHP3, sequence (Q9UHP3 whole entry): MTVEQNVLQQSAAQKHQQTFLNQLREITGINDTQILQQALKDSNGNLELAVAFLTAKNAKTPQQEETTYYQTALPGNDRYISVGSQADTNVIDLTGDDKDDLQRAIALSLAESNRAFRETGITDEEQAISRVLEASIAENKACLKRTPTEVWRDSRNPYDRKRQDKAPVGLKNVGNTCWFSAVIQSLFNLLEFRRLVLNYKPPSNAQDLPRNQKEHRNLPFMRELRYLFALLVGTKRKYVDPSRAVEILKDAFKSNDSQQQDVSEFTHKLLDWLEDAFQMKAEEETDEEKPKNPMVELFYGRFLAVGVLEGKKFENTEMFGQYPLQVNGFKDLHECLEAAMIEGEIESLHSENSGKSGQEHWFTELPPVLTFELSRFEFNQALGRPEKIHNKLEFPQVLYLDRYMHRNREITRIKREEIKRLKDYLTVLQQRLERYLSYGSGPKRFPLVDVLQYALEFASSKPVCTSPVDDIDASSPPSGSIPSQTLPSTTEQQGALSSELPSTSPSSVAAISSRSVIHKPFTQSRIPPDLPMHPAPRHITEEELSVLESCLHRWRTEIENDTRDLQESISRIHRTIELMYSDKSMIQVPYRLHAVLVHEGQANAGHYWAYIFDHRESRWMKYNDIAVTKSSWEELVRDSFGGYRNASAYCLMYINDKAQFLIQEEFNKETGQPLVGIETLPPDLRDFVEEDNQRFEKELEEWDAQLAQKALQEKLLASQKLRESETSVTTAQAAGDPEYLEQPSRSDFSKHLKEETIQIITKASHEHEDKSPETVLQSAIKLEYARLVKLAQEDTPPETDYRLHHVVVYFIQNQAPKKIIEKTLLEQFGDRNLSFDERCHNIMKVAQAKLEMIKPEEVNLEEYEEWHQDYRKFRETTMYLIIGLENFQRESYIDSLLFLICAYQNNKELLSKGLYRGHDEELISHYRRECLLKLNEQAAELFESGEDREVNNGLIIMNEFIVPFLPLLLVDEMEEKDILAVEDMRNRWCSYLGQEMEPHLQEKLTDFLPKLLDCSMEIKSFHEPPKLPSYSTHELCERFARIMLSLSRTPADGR
UniProt Q86UV5, sequence (Q86UV5 whole entry): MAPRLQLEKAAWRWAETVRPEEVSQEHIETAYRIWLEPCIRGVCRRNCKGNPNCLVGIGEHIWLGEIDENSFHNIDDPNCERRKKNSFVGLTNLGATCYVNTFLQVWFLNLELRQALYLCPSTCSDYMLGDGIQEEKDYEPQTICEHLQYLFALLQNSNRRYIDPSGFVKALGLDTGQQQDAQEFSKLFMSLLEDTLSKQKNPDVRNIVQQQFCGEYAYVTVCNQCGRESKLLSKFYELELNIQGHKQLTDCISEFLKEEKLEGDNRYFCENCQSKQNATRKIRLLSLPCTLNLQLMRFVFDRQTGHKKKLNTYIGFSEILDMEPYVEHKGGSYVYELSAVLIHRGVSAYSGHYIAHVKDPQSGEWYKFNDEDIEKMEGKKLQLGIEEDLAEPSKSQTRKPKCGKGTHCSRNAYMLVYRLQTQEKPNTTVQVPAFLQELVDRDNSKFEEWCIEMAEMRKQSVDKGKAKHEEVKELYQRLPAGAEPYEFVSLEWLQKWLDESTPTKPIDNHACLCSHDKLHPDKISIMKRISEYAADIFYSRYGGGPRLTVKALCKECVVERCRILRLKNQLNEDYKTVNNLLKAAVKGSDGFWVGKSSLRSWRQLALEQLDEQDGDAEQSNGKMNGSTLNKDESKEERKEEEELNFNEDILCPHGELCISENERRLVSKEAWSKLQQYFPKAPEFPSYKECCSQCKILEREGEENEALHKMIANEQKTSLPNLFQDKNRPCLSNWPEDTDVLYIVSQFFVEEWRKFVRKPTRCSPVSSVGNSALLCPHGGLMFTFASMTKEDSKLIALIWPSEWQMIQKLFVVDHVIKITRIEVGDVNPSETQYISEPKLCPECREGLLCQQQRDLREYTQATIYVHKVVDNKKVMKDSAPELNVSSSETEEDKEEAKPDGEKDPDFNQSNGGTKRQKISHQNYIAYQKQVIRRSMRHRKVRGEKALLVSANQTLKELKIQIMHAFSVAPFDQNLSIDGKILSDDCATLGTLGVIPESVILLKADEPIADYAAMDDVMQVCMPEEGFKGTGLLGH
UniProt Q5T2D3, sequence (Q5T2D3 whole entry): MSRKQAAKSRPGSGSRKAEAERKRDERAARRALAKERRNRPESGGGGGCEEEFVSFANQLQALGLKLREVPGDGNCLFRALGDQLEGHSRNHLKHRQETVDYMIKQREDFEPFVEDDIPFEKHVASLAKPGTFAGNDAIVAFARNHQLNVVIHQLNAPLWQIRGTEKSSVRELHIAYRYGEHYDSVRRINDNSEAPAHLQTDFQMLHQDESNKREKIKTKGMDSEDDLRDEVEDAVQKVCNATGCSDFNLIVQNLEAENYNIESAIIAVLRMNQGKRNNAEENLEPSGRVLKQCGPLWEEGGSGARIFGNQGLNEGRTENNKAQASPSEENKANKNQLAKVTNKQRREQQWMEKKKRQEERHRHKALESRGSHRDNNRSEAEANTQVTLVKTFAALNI
UniProt Q5VVQ6, sequence (Q5VVQ6 whole entry): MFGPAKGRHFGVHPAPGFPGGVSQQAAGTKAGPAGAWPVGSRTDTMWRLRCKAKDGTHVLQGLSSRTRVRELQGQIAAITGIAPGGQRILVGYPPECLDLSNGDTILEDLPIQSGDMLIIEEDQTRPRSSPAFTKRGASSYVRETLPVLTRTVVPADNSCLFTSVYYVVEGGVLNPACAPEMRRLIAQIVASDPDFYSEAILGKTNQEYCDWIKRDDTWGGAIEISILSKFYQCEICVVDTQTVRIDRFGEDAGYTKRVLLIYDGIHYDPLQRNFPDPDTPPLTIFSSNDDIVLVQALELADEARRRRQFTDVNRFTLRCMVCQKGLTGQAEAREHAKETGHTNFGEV
UniProt Q8N6M0, sequence (Q8N6M0 whole entry): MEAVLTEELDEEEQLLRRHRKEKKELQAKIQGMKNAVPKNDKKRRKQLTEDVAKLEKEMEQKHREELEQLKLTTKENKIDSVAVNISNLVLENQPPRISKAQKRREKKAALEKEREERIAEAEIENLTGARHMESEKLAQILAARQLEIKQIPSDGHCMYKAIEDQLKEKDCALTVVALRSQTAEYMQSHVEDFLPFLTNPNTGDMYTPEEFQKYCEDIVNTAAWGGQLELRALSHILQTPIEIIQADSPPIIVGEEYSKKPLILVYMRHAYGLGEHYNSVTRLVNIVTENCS

Target	log2 ratio of Biotin-Ahx-Ub-VS probe labelling
USP48 (UniProt Q86UV5)	-0.156 (inactive)
USP9X (UniProt Q93008)	-0.227 (inactive)
OTUD4 (UniProt Q01804)	-1.46 (active)
OTUD6B (UniProt Q8N6M0)	-0.241 (inactive)
ALG13 (UniProt Q9NP73)	-0.154 (inactive)
UniProt Q5T2D3	-0.0676 (inactive)
YOD1 (UniProt Q5VVQ6)	-0.0389 (inactive)
UniProt Q9UGI0	-0.46 (inactive)
USP25 (UniProt Q9UHP3)	-0.312 (inactive)

Same assay, conditions: compound concentration: 200uM; treatment time: 3 h

Target	log2 ratio of Biotin-Ahx-Ub-VS probe labelling
USP48 (UniProt Q86UV5)	-0.0443 (inactive)
USP9X (UniProt Q93008)	-0.123 (inactive)
OTUD4 (UniProt Q01804)	-1.76 (active)
OTUD6B (UniProt Q8N6M0)	-0.219 (inactive)
ALG13 (UniProt Q9NP73)	0.381 (inactive)
UniProt Q5T2D3	-0.0477 (inactive)
YOD1 (UniProt Q5VVQ6)	0.0083 (inactive)
UniProt Q9UGI0	0.243 (inactive)
USP25 (UniProt Q9UHP3)	-1.01 (active)
